In the library only some 2.3% were active in any assay of this set; here they are far more common.
BCR signal inh – blocks chronic active B-cell receptor signaling; Potency, µM (doses to about 46.1 µM), hits mostly inhibitors; actives 0.05% (n = 340,000); ABC-DLBCL IkBa-CBG/CBR reporter, luminescence ratio, 4 h; AID 493014; active = well fitted inhibition curve with a large enough effect in the signal ratio, with a control signal flat, not every such curve was filed as active; inconclusive = small, poorly fitted or top-dose-only effect, or effect the other way, or a change in a side signal; the % refers to the signal ratio
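Compounds up to 46 uM were incubated four hours with TMD8 cells whose green CBG68 luciferase is fused to IkappaBalpha; red CBR luminescence normalised the signal, and concentration-effect curves were fitted to fusion, red and ratio data.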
aSyn rescue – rescues yeast growth from alpha-synuclein toxicity; Yeast expressing alpha-synuclein, growth rescue, BacTiter-Glo, 24 h; actives 0.14% (n = 370,000); Potency, µM (series often up to 46.1 µM), hits mostly activators; also: nearly all actives have a fitted effect of over 65% in size
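Screening used galactose-induced yeast with toxic alpha-synuclein levels, exposed to compound for 24 hr at 30 deg C. Cell growth, read with BacTiter-Glo luminescence, gave the measured signal.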
Abeta yeast res – A-beta toxicity reversal in yeast | yeast expressing A-beta42, growth rescue, OD600, 48 h; response scale: 0% DMSO, 100% iron-clioquinol control | Potency, µM (highest dose often 46.1 µM), most hits filed as activators | actives 0.063% (n = 410,000) | AID 1347071; also: nearly all actives have a fitted effect of over 55% in size
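Growth rescue measured by 600 nm absorbance after 48 h yeast culture at 30 C with compound. Values normalized between DMSO and an equimolar ferric chloride plus clioquinol control.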
TDP43 rescue – inhibitors of TDP-43 toxicity in yeast. TDP-43 expressing yeast growth rescue, BacTiter-Glo, 24 h. Potency, µM (highest dose often 46.1 µM), hits mostly activators. actives 1.8% (n = 410,000); also: nearly all actives have a fitted effect of over 50% in size
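Galactose-induced TDP-43 yeast, OD600=0.02, compound pinned; 24 hr, 30 deg C; BacTiter-Glo luminescence for growth. Inhibitors of TDP-43 toxicity read as activators.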
FUS suppressor – suppressors of FUS proteinopathy in yeast. S. cerevisiae FUS-expressing, growth rescue, OD600, 24 h. Potency, µM (series often up to 76.6 µM), actives largely listed as activators. actives 0.24% (n = 390,000); also: nearly all actives have a fitted effect of over 55% in size
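Cultures pregrown in 2.5% raffinose medium are shifted to minimal medium containing 2% galactose to express toxic FUS. Compounds are tested at several concentrations. After 24hr at 30C, growth is quantified at 600 nm absorbance.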
uPA generation – inhibitors of cell surface uPA generation. cell surface uPA generation assay, qHTS. Potency, µM (top dose mostly 38.3 µM), usual class: inhibitors. AID 540303. actives 0.31% (n = 330,000); active = well fitted inhibition curve with a large enough effect; inconclusive = small, poorly fitted or top-dose-only effect; inactive = no such curve, though single readings can be large or run the other way; tested in mouse RAW 264.7 cells; also: nearly all actives have a fitted effect of over 55% in size
Large screens that a line does not name were inactive; ! = a repeat was not active. Unless noted, calls follow the shape of the dose curve; as a rule, active = well fitted curve in the direction sought with a large enough effect; inconclusive = small, poorly fitted or top-dose-only effect, or another doubt; inactive = no such curve, though single readings can be large; an effect the other way counts as inactive or inconclusive.

COc1ccc(CC2=C(O)c3ccccc3C(=O)C2=O)cc1	BCR signal inh inconclusive, TDP43 rescue inconclusive
COc1ccc(NC(C)(C)c2nnnn2-c2c(C)cccc2C)cc1	TDP43 rescue 13µM
O=C(Nc1ccc(-c2nc3cccnc3s2)cc1)c1ccco1	BCR signal inh inconclusive, uPA generation inconclusive
Cc1cccc(N2CCN(C(=O)c3noc4c3CCCCC4)CC2)c1C	TDP43 rescue 16µM (no result: BCR signal inh, aSyn rescue, uPA generation)
Cc1nn(-c2ccc(Cl)c(Cl)c2Cl)c(=O)c2ccccc12	BCR signal inh inconclusive, TDP43 rescue 16µM
COc1cc(-c2nnc3sc(Cc4ccc(Cl)cc4)nn23)cc(OC)c1OC	uPA generation inconclusive (no result: BCR signal inh)
Cc1ccc(-c2onc(C)c2C)cc1S(=O)(=O)N1CCC(C)CC1	FUS suppressor inconclusive (no result: BCR signal inh, aSyn rescue, uPA generation)
O=C(COC(=O)c1c2ccccc2cc2ccccc12)NCC(F)(F)F	TDP43 rescue 15.8µM (no result: FUS suppressor)
C=CCSC1=N/C(=C\C=C\c2ccco2)C(=O)S1	none
Nc1nc(=S)c2[nH]c(=S)[nH]c2[nH]1	none (no result: BCR signal inh)
COc1ccc(C(=O)COC(=O)C(CCSC)NC(=O)COc2ccccc2)c(OC)c1 (stereo unspecified)	none
COc1ccc(CCc2nc(-c3ccc(-n4cccc4)cc3)no2)cc1	none
C=CCc1cccc(/C=N/c2ncn[nH]2)c1O	BCR signal inh inconclusive
O=C(NCc1ccccc1)c1ccc(-c2ccc(F)c(F)c2)c2ccoc12	none (no result: BCR signal inh, uPA generation)
Cc1ccnc(Nc2nc(-c3ccc(O)cc3O)cs2)c1	TDP43 rescue 15.8µM, uPA generation inconclusive
Cc1c(Cl)cccc1NC(=S)NCCc1ccc(Cl)cc1	Abeta yeast res 10µM, TDP43 rescue inconclusive
C(=C\N1CCCCCC1)/c1nnnn1-c1ccc(-c2ccccc2)cc1	none
O=C(Nc1cc2c(cc1C(=O)O)OCCCO2)c1ccc(F)cc1F	BCR signal inh inconclusive (no result: uPA generation)
COc1ccccc1N1CCN(c2nc3c(S(=O)(=O)c4ccc(C)c(C)c4)nnn3c3ccc(Cl)cc23)CC1	none (no result: BCR signal inh, aSyn rescue, uPA generation)
CCOC(=O)C1=NN(C(=O)c2ccc(C)cc2)C(O)(c2ccc(Cl)cc2)C1 (stereo unspecified)	aSyn rescue inconclusive, TDP43 rescue 12.6µM, FUS suppressor inconclusive
CCc1ccc2c(c1)NC(=O)C2(C)Cc1ccc(Cl)cc1 (stereo unspecified)	aSyn rescue inconclusive (no result: BCR signal inh, uPA generation)
Cc1cccc(C)c1NC(=O)N1CCN(c2nc3ccccc3s2)CC1	BCR signal inh inconclusive, TDP43 rescue inconclusive
C=CCN=c1scc(-c2ccccc2)n1/N=C/c1ccccn1	Abeta yeast res inconclusive, TDP43 rescue 22.4µM!, uPA generation 0.398µM!
Cn1nc(C(=O)Nc2cccc(C(F)(F)F)c2)c2ccccc2c1=O	TDP43 rescue 11µM (no result: FUS suppressor)
COc1ccc(-c2onc(C)c2-c2ccc(C(=O)OC(C)C)o2)c(O)c1	BCR signal inh inconclusive, TDP43 rescue 14.1µM
O=C(COc1ccccc1)Nc1nnc(-c2ccc(F)cc2)o1	BCR signal inh inconclusive, aSyn rescue 17.8µM, Abeta yeast res inconclusive, TDP43 rescue inconclusive
COC(=O)c1cc2oc3ccccc3c2n1CC(=O)Nc1ccc(Cl)cc1F	none (no result: BCR signal inh, aSyn rescue, uPA generation)
COc1cc(/C=C/C(=O)c2ccc(F)cc2)cc(OC)c1OC	BCR signal inh inconclusive, TDP43 rescue 14.1µM
COc1ccc2c(c1)CC/C(=C/c1ccncc1)C2=O	BCR signal inh inconclusive
O=C(O)CN1C(=O)/C(=C\C(Br)=C\c2ccccc2)SC1=S	TDP43 rescue 13µM
O=C(O)c1ccc(N/N=C/c2ccc(-c3cccc(Cl)c3)o2)cc1	BCR signal inh inconclusive, TDP43 rescue 17.8µM
O=C(CSc1nc2ccccc2n1-c1ccccc1)Nc1ncc(Cl)cc1Cl	BCR signal inh inconclusive, TDP43 rescue 22.4µM
COc1ccc(C(=O)/C=C2/C(=O)Nc3ccccc32)c(OC)c1	BCR signal inh inconclusive, TDP43 rescue 11.2µM
Clc1cccc(OCc2nnc(-c3ccccc3Br)o2)c1	BCR signal inh inconclusive, aSyn rescue inconclusive, TDP43 rescue 17.8µM
N#Cc1cc(-c2ccccc2)oc1/N=C/c1ccccc1O	BCR signal inh inconclusive
COCCCNc1nc2ccccc2nc1NS(=O)(=O)c1cccc(C)c1	TDP43 rescue 14µM
COc1cc2nc(NC(=O)c3ccc(F)cc3Cl)sc(=O)c2cc1OC	uPA generation inconclusive
CCN(C(=O)COc1cc(=O)n(C)c2ccccc12)c1cccc(C(F)(F)F)c1	none (no result: BCR signal inh, aSyn rescue, uPA generation)
O=C(O)c1ccc(NCCC2=CCCCC2)c([N+](=O)[O-])c1	BCR signal inh inconclusive, TDP43 rescue 15.8µM
O=C(CSc1nnc(NC(=O)c2ccccc2F)s1)NCC1CCCO1 (stereo unspecified)	uPA generation 6.31µM (no result: FUS suppressor)
O=C(c1ccc2nc(Cc3cccc(Cl)c3)oc2c1)N1CCOCC1	none (no result: FUS suppressor)
Cc1ccc(CNC(=O)Cc2csc3ccccc23)cc1	none (no result: BCR signal inh, aSyn rescue, uPA generation)
C[C@]1(C(=O)NCCCNc2ncc(C(F)(F)F)cc2Cl)C=C[C@@H](Cc2ccccc2)N1C(=O)c1ccccc1	BCR signal inh inconclusive, aSyn rescue inconclusive, TDP43 rescue inconclusive, FUS suppressor 25.1µM
O=C(CCN1C(=O)c2ccccc2C1=O)Nc1cccc(O)c1	none
COc1ccc(/C=N/NC(=O)c2ccn[nH]2)cc1COc1ccc([N+](=O)[O-])c(C)c1	BCR signal inh inconclusive, TDP43 rescue 25.1µM
O=C(Cc1ccccc1F)Nc1nc(-c2cccs2)cs1	BCR signal inh inconclusive, TDP43 rescue 13µM
COc1cc(/C=C2\OC(=O)c3c(OC)cccc32)ccc1O	BCR signal inh 9.2µM
C/C(=N\NC(=S)NCCc1ccccc1)c1ccc(O)cc1O	BCR signal inh inconclusive
CC(C)(C)c1ccc(Cn2cnc(-c3ccc([N+](=O)[O-])cc3)c2)cc1	TDP43 rescue 31.6µM, uPA generation inconclusive (no result: FUS suppressor)
CC1=C(C(=O)N2CCOCC2)CC(CC(=O)NC2CCCCC2)C(=O)N1Cc1ccc(C(C)(C)C)cc1 (stereo unspecified)	aSyn rescue 3.55µM, TDP43 rescue inconclusive (no result: BCR signal inh, uPA generation)
O=C1CC(c2cccc([N+](=O)[O-])c2)c2c(ccc3ccccc23)N1 (stereo unspecified)	BCR signal inh inconclusive
CCn1c(SCC(=O)OC)nc2cc(S(=O)(=O)N3CCOCC3)ccc21	none
Cc1ccc(C)c(S(=O)(=O)N(C(=O)c2ccncc2)c2ccc(OC(=O)c3ccncc3)cc2)c1	BCR signal inh inconclusive, aSyn rescue inconclusive
COc1cccc(N2CCN(CC(=O)N(C)Cc3ccccc3Cl)CC2)c1	none (no result: BCR signal inh, aSyn rescue, Abeta yeast res, TDP43 rescue, uPA generation)
Cc1cc(NC(=O)c2cc(-c3ccccc3C)nc3ccccc23)no1	BCR signal inh inconclusive (no result: FUS suppressor)
CC(C)(C)OC(=O)N1CCC(CC2CC(c3ccccc3)=NO2)(C(=O)O)CC1 (stereo unspecified)	TDP43 rescue 22.4µM (no result: BCR signal inh)
O=C(CCc1ccccc1)Nc1ccccc1OC(=O)c1ccccc1	none (no result: BCR signal inh)
C=CCn1c(NC(=O)c2ccccc2)nc2ccccc21	TDP43 rescue 18µM
COc1cc2c(cc1NC(=O)C(C)Oc1ccc(Cl)cc1Cl)oc1ccccc12 (stereo unspecified)	none (no result: BCR signal inh, aSyn rescue, uPA generation)
O=C1CN(C(=O)c2ccc(S(=O)(=O)N3CCCC3)cc2)C(c2ccccc2)c2cc(Cl)ccc2N1 (stereo unspecified)	FUS suppressor inconclusive (no result: BCR signal inh, aSyn rescue, uPA generation)
COC(=O)COc1ccc2oc(=O)cc(-c3cc4ccccc4o3)c2c1	Abeta yeast res inconclusive
Clc1ccc(-c2nnc3n2N=C(c2ccc(-c4ccccc4)cc2)CS3)cc1	none (no result: BCR signal inh, aSyn rescue, Abeta yeast res, TDP43 rescue, uPA generation)
